According to PubChem BioAssay AID1540 (National Center for Advancing Translational Sciences (NCATS), 2009):
Results filed as inconclusive are left out. The source made the active and inactive calls. Calls come from the whole dose curve; as a rule, active = well fitted activation curve with a large enough effect; inconclusive = small, poorly fitted or top-dose-only effect, or effect the other way; inactive = flat fitted curve, though single readings scatter.

Biological target: Pyruvate kinase PKM (Homo sapiens) (UniProt P14618)
Assay: Secondary assay for Activators of Human Pyruvate Kinase M2 isoform
Outline: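 Purified hPK-M2 (10 nM) coupled to LDH (1 uM) and 0.2 mM NADH, with 0.1 mM PEP and 4.0 mM ADP in Tris-Cl pH 8.0 and 15 mM MgCl2. Initial rates from kinetic NADH fluorescence depletion over 3–6 min, normalized to fructose-bis-phosphate activation.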

Sequence of Pyruvate kinase PKM (Homo sapiens) (P14618 whole entry, looked up, canonical isoform): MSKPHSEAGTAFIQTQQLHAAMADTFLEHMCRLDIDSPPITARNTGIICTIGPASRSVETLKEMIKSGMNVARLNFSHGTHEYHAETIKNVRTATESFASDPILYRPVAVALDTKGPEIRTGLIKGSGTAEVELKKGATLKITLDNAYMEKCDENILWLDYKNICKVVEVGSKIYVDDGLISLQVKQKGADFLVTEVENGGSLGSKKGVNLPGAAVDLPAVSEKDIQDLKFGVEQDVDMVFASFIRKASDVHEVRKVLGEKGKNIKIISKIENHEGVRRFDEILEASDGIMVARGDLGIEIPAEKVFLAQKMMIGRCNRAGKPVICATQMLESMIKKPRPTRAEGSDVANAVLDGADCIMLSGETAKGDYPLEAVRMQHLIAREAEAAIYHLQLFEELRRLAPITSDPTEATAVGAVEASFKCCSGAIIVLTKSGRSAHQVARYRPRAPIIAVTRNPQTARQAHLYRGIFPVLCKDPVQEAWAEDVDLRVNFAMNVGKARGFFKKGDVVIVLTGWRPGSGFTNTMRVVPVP

## COC/C=C/c1cc(F)c(S(=O)(=O)N2CCN(S(=O)(=O)c3ccc4c(c3)OCCO4)CC2)cc1F
  Potency: 17.8 µM (active)
